Measured values from PubChem BioAssay (EPA / NIEHS).
Active and inactive are the calls of the source. Rule for the calls: active = hit-call score of the fitted dose curve at least 0.9, where 1 is the maximum; inactive = score below 0.9.

Assay: CCTE_Simmons_MITO_max_resp_rate: CCTE's HepG2 Seahorse XF Respirometric Screening Assay at Maximal Respiratory State [uncoupled], Simmons Lab (AID 2284002)
Settings: actives raise or lower the signal
Summary of the method: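 HepG2, Seahorse XF96, maximal OCR post-FCCP. Cpd 125 nM–100 uM final (7 conc), n=3 biological. Kinetic reads every 6 min (3 min mix/3 min measure) over 72 min; fit bidirectional vs DMSO.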

Compound | AC50 | outcome
O=C(O)C1(c2ccc3c(c2)OC[C@H](Cc2ccc(-c4ccccc4)cc2)[C@H]3O)CCCC1 | 8.48 µM (active) | 
Oc1cc(Cl)c(Cl)cc1Cl | 75.4 µM (active) | 
Oc1c(Cl)cc(Cl)cc1Cl |  | inactive

Assay: CCTE_Simmons_MITO_inhib_resp_rate: CCTE's HepG2 Seahorse XF Respirometric Screening Assay at Inhibited Respiratory State [full ETC block], Simmons Lab (AID 2284006)
Settings: actives raise or lower the signal
Summary of the method: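 This endpoint is the respiration rate remaining after rotenone/antimycin A block, in HepG2 cells on a Seahorse XF96. Chemicals spanned 125 nM–100 uM final, in three biological replicates. OCR was read every 6 minutes for 72 minutes and compared with DMSO vehicle.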

Compound | outcome
O=C(O)C1(c2ccc3c(c2)OC[C@H](Cc2ccc(-c4ccccc4)cc2)[C@H]3O)CCCC1 | inactive
Oc1cc(Cl)c(Cl)cc1Cl | inactive
Oc1c(Cl)cc(Cl)cc1Cl | inactive
